# Data taken from PubChem BioAssay (NCI).
# The panel holds about 83,000 compounds, 20% with a hit somewhere; the sample as a whole holds those more often.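 Cells were grown in 96-well plates and exposed to the test compound at a single concentration for 48 hours; results are reported as percent growth, with values below 10 considered active.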 Unmarked numbers belong to inactive results. Calls of active or inactive are those of the source.
# Assays:
# Assay in all cases: NCI-60 one-dose screen, 48 h (100 = growth as untreated, 0 = no growth, -100 = all killed)
# Details in all cases: 10 µM unless noted
# HCT-15 colon = tested on: HCT-15 colon
# HT29 colon = tested on: HT29 colon
# SNB-75 CNS = tested on: SNB-75 CNS
# SNB-19 CNS = tested on: SNB-19 CNS
# U251 CNS = tested on: U251 CNS
# PC-3 prostate = tested on: PC-3 prostate
# SK-MEL-5 melanoma = tested on: SK-MEL-5 melanoma
# UACC-62 melanoma = tested on: UACC-62 melanoma
# LOX IMVI melanoma = tested on: LOX IMVI melanoma
# SK-MEL-28 melanoma = tested on: SK-MEL-28 melanoma
# SK-MEL-2 melanoma = tested on: SK-MEL-2 melanoma
# EKVX NSCLC = tested on: EKVX NSCLC
# SN12C renal = tested on: SN12C renal
# UO-31 renal = tested on: UO-31 renal
# TK-10 renal = tested on: TK-10 renal
# CAKI-1 renal = tested on: CAKI-1 renal
# A498 renal = tested on: A498 renal
# CCRF-CEM leukemia = tested on: CCRF-CEM leukemia
# MOLT-4 leukemia = tested on: MOLT-4 leukemia
# ACHN renal = tested on: ACHN renal
SMILES,growth (HCT-15 colon),growth (HT29 colon),growth (SNB-75 CNS),growth (SNB-19 CNS),growth (U251 CNS),growth (PC-3 prostate),growth (SK-MEL-5 melanoma),growth (UACC-62 melanoma),growth (LOX IMVI melanoma),growth (SK-MEL-28 melanoma),growth (SK-MEL-2 melanoma),growth (EKVX NSCLC),growth (SN12C renal),growth (UO-31 renal),growth (TK-10 renal),growth (CAKI-1 renal) [%],growth (A498 renal),growth (CCRF-CEM leukemia),growth (MOLT-4 leukemia),growth (ACHN renal)
COc1ccc(NC2=C(Br)C(=O)C(C)=C(C)C2=O)cc1,91.6%,117%,72%,85.2%,88.3%,73.1%,92.3%,84.4%,-35.6% (active),103%,92.4%,83.5%,79.6%,74%,172%,94.9,93.5%,-13.8% (active),-9.34% (active),–
CC/C=C\C[C@@H](O)C/C=C1/C(=O)C=C[C@H]1C/C=C\CCCC(=O)OC,-31.3% (active),-58.5% (active),90.8%,33.7%,8.72% (active),-21.1% (active),-82.2% (active),-50.6% (active),-69% (active),-32.8% (active),77.9%,88.2%,-29.5% (active),16.9%,31.1%,17.9,97.4%,-9.05% (active),–,–
Cc1nn(-c2ccccc2)c(-n2ccnc2)c1/C=N/Nc1nc(-c2ccc(F)cc2)cs1,76.8%,81.2%,73.7%,87.1%,74.4%,65.5%,31.4%,74.9%,83.7%,97.6%,98.1%,49.5%,80.3%,51.2%,98.3%,80,71.8%,70.1%,–,–
COc1ccc2c(c1)C(C)Cc1c(ncnc1-n1c(C)nc3ccccc31)N2C (stereo unspecified),22.8%,7.08% (active),-4.89% (active),32.3%,25.6%,16.2%,20%,23.3%,25.7%,66.4%,33.9%,43.4%,35.8%,37.3%,57%,–,-9.67% (active),18.3%,20.6%,51.4%
COc1nc2ccccc2cc1-c1nc2c(cnn2-c2ccccc2)c(=O)[nH]1,24.8%,9.45% (active),28.2%,42.1%,37.8%,41.2%,41.7%,36.3%,35%,56.7%,12.9%,58.5%,65.8%,40.2%,72%,–,18.9%,21.1%,40.4%,57.6%
COc1ccc(C(=O)COC(=O)[C@H](C[Se][Se]C[C@H](NC(=O)c2ccc(Br)cc2F)C(=O)OCC(=O)c2ccc(OC)cc2)NC(=O)c2ccc(Br)cc2F)cc1,-30.7% (active),10.7%,-95.6% (active),-38.1% (active),-85.3% (active),-63.8% (active),-8.07% (active),-89.5% (active),-50.8% (active),-74.5% (active),-93.8% (active),-69.4% (active),-79.9% (active),-95.4% (active),-79.6% (active),–,-23.8% (active),-25.4% (active),-1.84% (active),-86.9% (active)
Nc1nn(C(=O)Nc2ccc(Cc3ccccc3)cc2)c2ccc(Cl)cc12,36.6%,74%,122%,83.4%,65.9%,74.7%,35.9%,13.3%,39%,106%,68.7%,70%,64.2%,43.5%,79.7%,–,106%,74%,25.6%,39.9%
CN(C)c1ccc2nc3ccc(=[N+](C)C)c([N+](=O)[O-])c-3sc2c1,32.1%,59%,91.6%,56.6%,6.01% (active),4.48% (active),19.5%,34.1%,4.03% (active),57.8%,47.2%,25%,39.6%,51.7%,71.3%,–,68.5%,12.7%,15.5%,27.9%
COc1ccc2sc3c(NCCCNCCO)nc4ccccc4c3c(=O)c2c1,44%,-39.2% (active),65.9%,66.8%,32.2%,62.3%,81.4%,85%,-99.1% (active),70.6%,102%,67.2%,62%,46.4%,75%,–,38.1%,2.35% (active),16.4%,57.7%
CCN(CC)Cc1cc(Nc2c3ccc(Cl)cc3nc3ccc(OC)cc23)ccc1O,34.1%,11.8%,103%,57.2%,57%,78%,85.5%,103%,24.9%,-5.73% (active),101%,76.2%,56.6%,34.2%,96.6%,–,77.2%,60.4%,22.6%,59.7%
Cc1nc2ccccc2n1-c1ncnc2c1CC(C)c1ccccc1N2C (stereo unspecified),75.4%,59.5%,70.3%,86%,78.8%,67.2%,91.3%,71.2%,82.7%,91.7%,78.3%,92.7%,87.8%,71.3%,97.4%,–,70.4%,76.3%,60.3%,93.2%
COc1ccc(C(=S)N2CCN(c3cccc(C)c3)CC2)cc1OC,44.5%,43.3%,59.7%,78.5%,53.9%,75.3%,60.2%,64%,55.7%,75.7%,34%,102%,75%,76%,92.7%,–,86.4%,74%,54.8%,79.7%
c1ccc(CO[C@H]2CO[C@H]3[C@@H]2OC[C@@H]3Oc2ccc(Nc3ncnc4ccsc34)cc2)cc1,78.7%,81.9%,87.5%,82.7%,81.9%,80.3%,9.33% (active),59.9%,78.8%,88.9%,84%,62.3%,69.3%,42%,99.6%,–,33.2%,77.7%,64.5%,72.1%
CCc1ccc(Oc2c(-c3ccc(OCCc4cccc(C(F)(F)F)c4)cc3O)n[nH]c2C(F)(F)F)cc1,23.8%,86.1%,63.3%,39.8%,12.1%,46.1%,42%,18.6%,17.6%,44.3%,55.4%,50.1%,19.9%,16.1%,58.4%,–,35.9%,11.6%,4.53% (active),16.6%
O=c1ccn(Cc2cn(-c3c4ccccc4nc4ccccc34)nn2)c(=O)[nH]1,91.6%,104%,102%,94.1%,89.5%,97.5%,91.3%,91.4%,74.2%,102%,98%,103%,92.7%,88%,93.8%,96.8,81.8%,83.9%,79.5%,–
COc1ccc(-c2cc(-c3ccc(Cl)cc3)c(C#N)c(=O)n2CCCCCC(=O)Nc2ccccc2N)cc1,23.1%,14.8%,-6.08% (active),70.7%,48.8%,39.5%,-79.7% (active),4.17% (active),-54.2% (active),60.5%,58.5%,51.5%,41.9%,43%,78.3%,–,39.1%,32.5%,35.2%,34.2%
O=C1NC(=O)C(c2ccccc2)(c2ccccc2)N1Cc1cn(-c2c3ccccc3nc3ccccc23)nn1,59.9%,85.3%,85.1%,89.4%,91.2%,78%,82.2%,72.4%,78.2%,103%,97.9%,80.4%,83.6%,62.4%,74.9%,–,77.7%,64.6%,53.5%,81.5%
